# The full ranking holds about 3,200 compounds; the median of “TSA(without NAD+) / Primary screening (TSA) / delta Tm (K)” is about -0.07, and the highest 2% start at about 0.37. The list comes from a sample in which the highest values are over-represented; it also holds similar structures and randomly drawn compounds.
# Target: NAD-dependent deacetylase Sirtuin 1 (human, UniProt Q96EB6)
# Experiment: primary screen, delta tm
# Parameters: single well (n = 1)
# Settings: 10 µM
# Experimental: A total of 3,192 compounds extracted from the proposed lists were first screened by thermal shift assay (TSA), which determined a melting temperature shift (ΔTm) of Sirtuin 1 upon the addition of a test compound at a concentration of 10 µM (n = 1) with primary hit criteria of ΔTm > 0.45 K or ΔTm < −1.5 K. Primary hits (48 compounds) were retested in the same assay at three concentrations (5, 10, 20 µM, n = 4) for hit confirmation and for dose-dependency check. Secondary hits (41 compounds) were checked their selectivity for Sirtuin 1 based on counterscreening on unrelated protein targets (bovine carbonic anhydrase (CA) and recombinant SH2 domain of hABL1 kinase (ABL1)) at three different concentrations (5, 10, 20 µM, n = 4), which yielded 38 hit compounds, hereafter referred to as TSA hits. The TSA screening above was conducted in the absence of NAD+.
# NAD-dependent deacetylase Sirtuin 1, sequence (Q96EB6 2-747 limits assumed): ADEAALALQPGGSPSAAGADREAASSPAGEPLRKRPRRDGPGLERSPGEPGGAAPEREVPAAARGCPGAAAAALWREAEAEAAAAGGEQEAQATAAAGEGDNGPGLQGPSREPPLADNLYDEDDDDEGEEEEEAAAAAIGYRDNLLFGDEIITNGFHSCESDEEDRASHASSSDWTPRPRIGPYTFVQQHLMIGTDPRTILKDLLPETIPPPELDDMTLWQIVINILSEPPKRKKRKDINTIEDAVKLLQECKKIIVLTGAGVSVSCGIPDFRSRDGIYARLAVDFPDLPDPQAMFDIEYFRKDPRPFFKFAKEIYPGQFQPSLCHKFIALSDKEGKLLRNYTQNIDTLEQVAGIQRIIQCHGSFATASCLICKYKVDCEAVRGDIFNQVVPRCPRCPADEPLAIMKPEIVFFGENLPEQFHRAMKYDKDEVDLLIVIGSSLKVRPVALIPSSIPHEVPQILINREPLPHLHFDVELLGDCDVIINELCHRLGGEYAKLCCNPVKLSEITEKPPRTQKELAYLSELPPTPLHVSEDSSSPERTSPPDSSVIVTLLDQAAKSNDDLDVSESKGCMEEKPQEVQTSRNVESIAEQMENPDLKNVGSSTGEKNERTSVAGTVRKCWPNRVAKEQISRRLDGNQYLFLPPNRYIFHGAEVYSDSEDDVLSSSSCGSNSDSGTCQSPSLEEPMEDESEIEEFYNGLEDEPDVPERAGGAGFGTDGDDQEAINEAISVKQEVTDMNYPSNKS
row,SMILES,TSA(without NAD+) / Primary screening (TSA) / delta Tm (K)
1,NC(=O)C1CCN(c2nc(CN3CCCCC3)nc3sc4c(c23)CCC4)CC1,0.07
2,Cc1ccc(C(=O)Nc2ccc(NC(=O)NCC3CCCO3)cc2)cn1 (stereo not shown),0.52
3,NC(=O)c1ccc(OCC(=O)NC(=O)NCc2cccs2)cc1,0.03
4,COc1ccc(NC(=S)NN)cc1OC,0.37
5,NC(=O)c1ccc(C(=O)OCC(=O)Nc2ccccc2-c2ccccc2)cc1,-0.18
6,Cc1ccc(C2C(C(=O)c3cc4ccccc4o3)=C(O)C(=O)N2CCCN2CCOCC2)o1 (stereo not shown),0.02
7,O=C(c1cnc2ccccc2n1)N1CCCC1c1nc2ccccc2s1 (stereo not shown),-0.04
8,COc1ccc(N(C)S(=O)(=O)c2cccc(C(=O)Nc3ccc(-n4cnnn4)cc3)c2)cc1,0.59
9,Cc1nc2cc(C(=O)Nc3ccc(NC(=O)N4CCCCCC4)cc3)ccc2n1C,-0.04
10,O=C1/C(=C/c2cccc(Br)c2)Oc2cc(O)ccc21,0.19
11,CN(c1ccccc1)S(=O)(=O)c1cccc(NC(=O)c2cccc(C#N)c2)c1,0.13
12,CC(C)CC(=O)Nc1ccc(C(=O)COC(=O)CNC(=O)CC23CC4CC(CC(C4)C2)C3)cc1,-0.04
13,NC(=O)c1ccc(CNC2CCCCCC2)o1,-0.05
14,Cc1ccc(C(=O)NNC(=O)c2cccc(S(=O)(=O)N(C)c3ccc(C)cc3)c2)cc1,-0.14
15,NC(=O)C1CCN(c2ncnc3sc4c(c23)CCCC4)CC1,0.28
16,CCc1c(C)c(C#N)c2nc3ccccc3n2c1S,0.39
17,O=c1cc(CSc2nnc(Nc3ccccc3)s2)c2ccc(O)cc2o1,0.38
18,COc1ccc(N(C)S(=O)(=O)c2cccc(C(=O)Nc3ccc(Br)cc3F)c2)cc1,0.07
19,CCOc1ccc(C2C(C(=O)c3ccco3)=C(O)C(=O)N2CCCN2CCOCC2)cc1 (stereo not shown),-0.13
20,Cc1sc2nc(-c3cccs3)nc(N3CCC(C(N)=O)CC3)c2c1C,0.58
21,CCCn1c(NC(=O)c2ccc3c(c2)CCC(=O)N3)nc2ccccc21,0.12
22,Cc1ccc(-c2nn(-c3ccccc3)cc2C(=O)Nc2cccc(S(=O)(=O)N3CCOCC3)c2)cc1,0.07

row,SMILES,TSA(without NAD+) / Primary screening (TSA) / delta Tm (K)
1,Cc1ccc(Nc2nnc(SCC(=O)NC(=O)NCc3ccco3)s2)cc1,0.07
2,O=C1/C(=C/c2cccc(O)c2)Oc2cc(O)ccc21,-0.21
3,NC1=Nc2nc3ccccc3n2C(c2ccc(-c3ccc(C(=O)O)cc3)o2)N1 (stereo not shown),1.36
4,NC(=O)C1CCN(c2nc(-c3cccs3)nc3sc4c(c23)CCCC4)CC1,2.58
5,COc1ccc(NC(=O)C2=COCCO2)cc1Cc1ccccc1,0.45
6,COc1ccc(NC(=O)c2ccc(NC(=O)c3cnoc3C)cc2)cc1OCc1cccnc1,-0.18
7,COCCNc1nnc(SCc2cc(=O)oc3c(C)c(O)ccc23)s1,-0.74
8,CN(C)c1ccnc(N2CCCC(N3CCNC3=O)C2)n1 (stereo not shown),-0.18
9,N#Cc1cc(Br)ccc1NCC1(CCO)CCOC1 (stereo not shown),-0.24
10,O=C(OCc1cccc2ccccc12)C1CCCCN1c1ncccn1 (stereo not shown),-0.13
11,Cc1[nH]c2ccccc2c1CC(=O)Nc1cccc(-c2noc(=O)[nH]2)c1,0.07
12,COc1ccc(N(C)S(=O)(=O)c2cccc(C(=O)Nc3ccc(Br)cc3)c2)cc1,0.36
13,CC(C)Oc1ccc(C2C(C(=O)c3ccco3)=C(O)C(=O)N2CCCN2CCOCC2)cc1 (stereo not shown),-0.02
14,CN(c1cccc(Cl)c1)S(=O)(=O)c1cccc(C(=O)Nc2ccc(C(N)=O)cc2)c1,0.08
15,Cc1cc(CSc2nc3ccccc3[nH]2)no1,0.07
16,COc1ccc(NC(=O)C2=COCCO2)cc1S(=O)(=O)N1CCOCC1,-0.13
17,CC(=O)Nc1ccc(NC(=O)c2cccc(S(=O)(=O)N(C)c3ccc(C)cc3)c2)cc1,-0.11
18,CN(C(=O)Cc1ccc(NC(=O)NCc2ccc(-n3cncn3)nc2)cc1)c1ccccc1,0.08
19,CCCCOC(=O)c1ccc(NC(=O)COC(=O)CNC(=O)C23CC4CC(CC(C4)C2)C3)cc1,0.48
20,O=c1c2ccccc2ncn1CC(O)c1ccccc1Cl (stereo not shown),-0.17
21,COc1cc(/C=N/NC(=O)c2cc3c(s2)CCCC3)ccc1OS(=O)(=O)c1cc(C)ccc1C,0.32
22,Cc1ccc(NC(=O)c2cccc(S(=O)(=O)N(C)c3ccc(C)cc3)c2)cc1,0.45

row,SMILES,TSA(without NAD+) / Primary screening (TSA) / delta Tm (K)
1,Cc1ccc(N(C)S(=O)(=O)c2cccc(C(=O)Nc3ccc(Br)c(C)c3)c2)cc1,0.48
2,COc1ccc(-c2nn(-c3ccccc3)cc2CN(CCCCCCN(Cc2cn(-c3ccccc3)nc2-c2ccc(OC)cc2)C(=O)CCC(=O)O)C(=O)CCC(=O)O)cc1,0.37
3,COc1ccc(N(C)S(=O)(=O)c2cccc(C(=O)Nc3ccc(OC)c(OC)c3)c2)cc1,-0.31
4,NC(=O)c1ccc(CN2CCSCC2)cc1,0.06
5,CC(=O)N(c1nn(CN2CCN(c3ccc(C(N)=O)cn3)CC2)c(=S)s1)C1CC1,-0.23
6,Cc1cc2ccccc2n1CC(=O)NCC(Cc1ccccc1)N(C)C (stereo not shown),-0.12
7,Cc1ccc(N(C)S(=O)(=O)c2cccc(C(=O)Nc3ccccc3Cl)c2)cc1,0.07
8,CCn1c2ccccc2c2cc(NC(=O)C(C)OC(=O)c3cccc(S(=O)(=O)Nc4ccc(Cl)cc4)c3)ccc21 (stereo not shown),0.56
9,O=C(Nc1ccc(Oc2ncccn2)cc1)c1ccc(S(=O)(=O)Nc2ccc(F)cc2)cc1,-0.11
10,O=C(CC12CC3CC(CC(C3)C1)C2)NCC(=O)Nc1ccc(Sc2nc3ccccc3[nH]2)cc1,0.18
11,O=C1CCCN1c1cccc(NS(=O)(=O)c2cccc(F)c2)c1,-0.02
12,NC(=O)c1cc(NC(=O)CN2CC=C(c3ccc(O)cc3)CC2)cc(C(N)=O)c1,0.15
13,Cc1ccc(N(C)S(=O)(=O)c2cccc(C(=O)N(C)Cc3ccccc3Cl)c2)cc1,-0.24
14,COc1ccc(C(=O)C2=C(O)C(=O)N(CCCN3CCOCC3)C2c2ccco2)cc1Cl (stereo not shown),0.02
15,N#Cc1ccccc1Sc1ccccc1C(=O)Nc1ccc(-c2cn3cccnc3n2)cc1,-0.14
16,CCSCCOC(=O)c1ccc2[nH]c(C(F)F)nc2c1,-0.04
17,COc1cc(NC(C)C(=O)Nc2ccc(C(N)=O)cc2)cc(OC)c1OC (stereo not shown),-0.18
18,Cc1ccc(-c2nn(-c3ccccc3)cc2C(=O)NCc2nnc3ccccn23)cc1,-0.03
19,Cc1noc(C)c1CC(=O)OCc1cn(-c2ccccc2)nc1-c1ccc(Cl)cc1,0.22
20,COc1cccc(NC(=O)c2cccc(S(=O)(=O)N(C)c3ccc(C)cc3)c2)c1,-0.02
21,CC1CCc2[nH]c3ccc(C(=O)Nc4cccc(S(=O)(=O)N(C)c5ccccc5)c4)cc3c2C1 (stereo not shown),0.42
22,NCCOCC(=O)O,-0.23

row,SMILES,TSA(without NAD+) / Primary screening (TSA) / delta Tm (K)
1,Cc1cc(C)c(NC(=O)CN(C)C(=O)CNC(=O)C(C)(C)C)c(C)c1,0.02
2,NC(=O)c1ccc(COC(=O)c2cc3c(ccc4ccccc43)[nH]2)cc1,0.05
3,CC(c1ccc(S(N)(=O)=O)cc1)N(C)Cc1nc2ccccc2c(=O)[nH]1 (stereo not shown),-0.15
4,NC(=O)c1cc2c(ccc3ccccc32)o/c1=N\c1ccc(Br)cc1,-0.32
5,CCc1cc2c(N3CCCC3)nc(C)nc2s1,-0.07
6,CC1CCC(NN)CC1 (stereo not shown),-0.08
7,NC(=S)c1ccc(C(=O)NCc2ccnc(OCC(F)(F)F)c2)cc1,-0.18
8,NC(=O)Cc1ccc(NC(=O)c2cc(Br)ccc2Cl)cc1,-0.11
9,CC(=O)N1N=C(c2ccc(O)cc2)CC1c1ccccc1 (stereo not shown),0.07
10,Cc1ccc(N(C)S(=O)(=O)c2cccc(C(=O)Nc3ccccc3C(F)(F)F)c2)cc1,-0.13
11,O=C(O)C1CC(=O)N(c2cccc(-c3nc(C4CC4)no3)c2)C1 (stereo not shown),0.03
12,Oc1cccc2c1Cc1c-2nc2ccc(Cl)cc2c1-c1ccccc1Cl,0.38
13,CN(c1ccccc1)S(=O)(=O)c1cccc(C(=O)Nc2sccc2C(N)=O)c1,0.38
14,CC(C)(CNc1ncnc2ccsc12)C(N)=O,-0.02
15,CCOC(=O)c1ccc(S(=O)(=O)N2CCC(C(=O)OCC(=O)NCC34CC5CC(CC(C5)C3)C4)CC2)cc1,-0.13
16,COc1ccc2[nH]cc(C3CCN(C(=O)c4coc(C)c4)CC3)c2c1,-0.03
17,COc1ccccc1NC(=O)COc1ccc(C(=O)OCC(=O)NC23CC4CC(CC(C4)C2)C3)cc1OC,0.08
18,NC(=O)C1CCN(c2ncnc3sc4c(c23)CCC4)CC1,-0.21
19,COc1ccc(N(C)S(=O)(=O)c2cccc(C(=O)Nc3sc4c(c3C(N)=O)CCC(C)C4)c2)cc1 (stereo not shown),0.08
